Where a name gives a salt, the structure may show the parent alone.
tested on: MDA-MB-231; assay: relative cell viability, compound + RSL3, vs DMSO (fraction of DMSO control); higher = less growth inhibition; details: 72 h
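Further: breast cancer cell viability read out with the CCK-8 kit after co-treatment of each compound with the ferroptosis inducer RSL3.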

Q: `O=C(O)C(O)Cc1ccc(O)c(O)c1` (centres undefined) [Sodium Danshensu] + COC(=O)c1ccc([C@H]2c3[nH]c4ccccc4c3C[C@H](C(=O)OC)N2C(=O)CCl)cc1 [RSL3] was tested. Which relative cell viability did it give?
A: 0.545

Q: How did the relative cell viability turn out when `O=C(O)CCCc1cc2cc(Cl)ccc2n1S(=O)(=O)c1ccc2ncsc2c1` [Lanifibranor] + COC(=O)c1ccc([C@H]2c3[nH]c4ccccc4c3C[C@H](C(=O)OC)N2C(=O)CCl)cc1 [RSL3] was run?
A: 0.786

Q: How did the relative cell viability turn out when `Oc1ccc(/C=C/c2cc(O)cc(O)c2)cc1` [Resveratrol] + COC(=O)c1ccc([C@H]2c3[nH]c4ccccc4c3C[C@H](C(=O)OC)N2C(=O)CCl)cc1 [RSL3] was run?
A: 0.508

Q: With `Cc1nc(-c2nc(-c3ccc(OC(F)(F)F)cc3)no2)nn1Cc1cccc(N2CCC(S(C)(=O)=O)CC2)c1` + COC(=O)c1ccc([C@H]2c3[nH]c4ccccc4c3C[C@H](C(=O)OC)N2C(=O)CCl)cc1 [RSL3] as the molecule, how does the relative cell viability read?
A: 0.559

Q: `C[C@@H]1OCC2(CCN(c3cnc(Sc4ccnc(N)c4Cl)c(N)n3)CC2)[C@@H]1N` + COC(=O)c1ccc([C@H]2c3[nH]c4ccccc4c3C[C@H](C(=O)OC)N2C(=O)CCl)cc1 [RSL3] was tested. Which relative cell viability did it give?
A: 0.71

Q: How did the relative cell viability turn out when `O=C1C(SCCO)=C(SCCO)C(=O)c2ccccc21` + COC(=O)c1ccc([C@H]2c3[nH]c4ccccc4c3C[C@H](C(=O)OC)N2C(=O)CCl)cc1 [RSL3] was run?
A: 0.925

Q: `O=c1c(-c2ccc(O)cc2)coc2cc(O)ccc12` [Daidzein] + COC(=O)c1ccc([C@H]2c3[nH]c4ccccc4c3C[C@H](C(=O)OC)N2C(=O)CCl)cc1 [RSL3] was tested. Which relative cell viability did it give?
A: 0.608

Q: With `O=C(CN1CCN(C(=O)c2ccco2)CC1)Nc1cc(C(F)(F)F)ccc1Cl` + COC(=O)c1ccc([C@H]2c3[nH]c4ccccc4c3C[C@H](C(=O)OC)N2C(=O)CCl)cc1 [RSL3] as the molecule, how does the relative cell viability read?
A: 0.373

Q: Which relative cell viability does the source give for `Cc1c2c(=O)n(-c3ccccc3Cl)[nH]c2cc(=O)n1Cc1ccccn1` + COC(=O)c1ccc([C@H]2c3[nH]c4ccccc4c3C[C@H](C(=O)OC)N2C(=O)CCl)cc1 [RSL3] here?
A: 0.626

Q: With `CC(C)(Oc1ccc(CCNC(=O)c2ccc(Cl)cc2)cc1)C(=O)O` [Bezafibrate] + COC(=O)c1ccc([C@H]2c3[nH]c4ccccc4c3C[C@H](C(=O)OC)N2C(=O)CCl)cc1 [RSL3] as the molecule, how does the relative cell viability read?
A: 0.518

Q: How did the relative cell viability turn out when `Nc1ncnc2c1ncn2[C@@H]1O[C@H](COP(=O)(O)O)[C@@H](O)[C@H]1O` [Adenosine 5'-monophosphate] + COC(=O)c1ccc([C@H]2c3[nH]c4ccccc4c3C[C@H](C(=O)OC)N2C(=O)CCl)cc1 [RSL3] was run?
A: 0.485

Q: `CCCCC[C@H](O)CC(=O)CCc1ccc(O)c(OC)c1` [6-Gingerol] + COC(=O)c1ccc([C@H]2c3[nH]c4ccccc4c3C[C@H](C(=O)OC)N2C(=O)CCl)cc1 [RSL3] was tested. Which relative cell viability did it give?
A: 0.483

Q: For `O=c1ccc2cc(O)c(O)cc2o1` [Esculetin] + COC(=O)c1ccc([C@H]2c3[nH]c4ccccc4c3C[C@H](C(=O)OC)N2C(=O)CCl)cc1 [RSL3], which relative cell viability is on record?
A: 0.497

Q: How did the relative cell viability turn out when `O=C(Nc1ccccc1)c1cc([N+](=O)[O-])ccc1Cl` + COC(=O)c1ccc([C@H]2c3[nH]c4ccccc4c3C[C@H](C(=O)OC)N2C(=O)CCl)cc1 [RSL3] was run?
A: 0.705

Q: How did the relative cell viability turn out when `C[C@H]1N=C(N(C)C)N=C(N)N1` [Imeglimin hydrochloride] + COC(=O)c1ccc([C@H]2c3[nH]c4ccccc4c3C[C@H](C(=O)OC)N2C(=O)CCl)cc1 [RSL3] was run?
A: 0.647

Q: For `Cc1ccc(C)c(OCCCC(C)(C)C(=O)O)c1` [Gemfibrozil] + COC(=O)c1ccc([C@H]2c3[nH]c4ccccc4c3C[C@H](C(=O)OC)N2C(=O)CCl)cc1 [RSL3], which relative cell viability is on record?
A: 0.523

Q: For `O=C(NCCS(=O)(=O)c1ccc(C(F)(F)F)cn1)c1ccc(Cl)cc1` + COC(=O)c1ccc([C@H]2c3[nH]c4ccccc4c3C[C@H](C(=O)OC)N2C(=O)CCl)cc1 [RSL3], which relative cell viability is on record?
A: 0.525

Q: Which relative cell viability does the source give for `CC[C@H](C)C(=O)O[C@H]1C[C@@H](C)C=C2C=C[C@H](C)[C@H](CC[C@@H]3C[C@@H](O)CC(=O)O3)[C@H]21` [Lovastatin] + COC(=O)c1ccc([C@H]2c3[nH]c4ccccc4c3C[C@H](C(=O)OC)N2C(=O)CCl)cc1 [RSL3] here?
A: 0.491

Q: Which relative cell viability does the source give for `O=C(OC(C(F)(F)F)C(F)(F)F)N1CCC(C(O)(c2ccc3c(c2)OCO3)c2ccc3c(c2)OCO3)CC1` + COC(=O)c1ccc([C@H]2c3[nH]c4ccccc4c3C[C@H](C(=O)OC)N2C(=O)CCl)cc1 [RSL3] here?
A: 0.551

— the supplement of paper PMC9492666
